Several values for one entry are separate records, joined by “and”; a condition that tells them apart may be missing. Equal values may be shown once. Results filed as inconclusive are left out. Activity calls are given as the source filed them. Calls come from the whole dose curve; as a rule, active = well fitted curve in the direction sought with a large enough effect in the repeat runs; inconclusive = weak or mixed curves; inactive = no such curve, though single readings can be large; an effect the other way counts as inactive or inconclusive.
Legend:
[1] = qHTS RealTime-Glo MT Cell Viability Assay in HepG2 cells - 40 hour (AID 1224870); details: RealTime-Glo luminescence; series mostly up to 76.8 µM; note: nearly all actives have a fitted effect of over 50% in size
Summary of the method: (§1)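 Real-time viability: cells seeded at 600 per well together with NanoLuc and cell-permeant prosubstrate, compounds added after 5 h incubation. Luminescence tracked at 0, 8, 16, 24, 32 and 40 h of exposure.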

[2] = A CellTox Green Cytotoxicity Assay to monitor cytotoxicity in HEK293 cells - 40 hour (AID 1224871); details: CellTox Green fluorescence; series mostly up to 35.3 µM; note: nearly all actives have a fitted effect of over 45% in size
Summary of the method: (§2)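 Tox21 screen in HEK293: membrane-impermeant cyanine dye fluoresces on binding dead-cell DNA; compound pinned 5 h post-seeding, plates held at 37 C, signal read repeatedly through 40 h.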

[3] = qHTS RealTime-Glo MT Cell Viability Assay in HEK293 cells - 16 hour (AID 1224872); details: RealTime-Glo luminescence; series mostly up to 76.8 µM; note: nearly all actives have a fitted effect of over 50% in size; note: potency is the fitted concentration of half-maximal effect
Summary of the method: (§3)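 Quantitative high-throughput screen of the Tox21 10K library in HEK293: cells and RealTime-Glo reagents plated together, compound added at 5 h, luminescence monitored through 40 h at 37 C.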

[4] = qHTS RealTime-Glo MT Cell Viability Assay in HepG2 cells - 8 hour (AID 1224873); details: RealTime-Glo luminescence; series mostly up to 76.8 µM; note: nearly all actives have a fitted effect of over 55% in size
Summary of the method: as §1

[5] = qHTS RealTime-Glo MT Cell Viability Assay in HEK293 cells - 40 hour (AID 1224874); details: RealTime-Glo luminescence; max response: active compounds read low; note: nearly all actives have a fitted effect of over 50% in size; note: potency is the fitted concentration of half-maximal effect
Summary of the method: (§4)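 HEK293 + NanoLuc + prosubstrate, 600 cells/well; 5 h, 37 C/5% CO2; compound 23 nL in DMSO by pintool; 37 C; luminescence read at 0, 8, 16, 24, 32 and 40 h time points.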

[6] = A CellTox Green Cytotoxicity Assay to monitor cytotoxicity in HEK293 cells - 24 hour (AID 1224875); details: CellTox Green fluorescence; series mostly up to 76.8 µM; note: nearly all actives have a fitted effect of over 45% in size
Summary of the method: as §2

[7] = A CellTox Green Cytotoxicity Assay to monitor cytotoxicity in HepG2 cells - 16 hour (AID 1224876); details: CellTox Green fluorescence; series mostly up to 76.8 µM; note: nearly all actives have a fitted effect of over 45% in size
Summary of the method: (§5)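 Measurements at 0, 8, 16, 24, 32 and 40 h of treatment captured CellTox Green fluorescence in HepG2 cells that had been co-plated with reagent and preincubated 5 h at 37 C/5% CO2.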

[8] = qHTS RealTime-Glo MT Cell Viability Assay in HepG2 cells - 32 hour (AID 1224877); details: RealTime-Glo luminescence; series mostly up to 76.8 µM; note: nearly all actives have a fitted effect of over 55% in size
Summary of the method: (§6)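 Compound treatment began 5 h after plating HepG2 cells (600/well) with NanoLuc luciferase and prosubstrate. Plates stayed at 37 C for 40 h; luminescence was captured at six time points, 0 h through 40 h.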

[9] = A CellTox Green Cytotoxicity Assay to monitor cytotoxicity in HepG2 cells - 24 hour (AID 1224878); details: CellTox Green fluorescence; series mostly up to 76.8 µM; note: nearly all actives have a fitted effect of over 45% in size
Summary of the method: as §5

[10] = A CellTox Green Cytotoxicity Assay to monitor cytotoxicity in HepG2 cells - 40 hour (AID 1224879); details: CellTox Green fluorescence; series mostly up to 76.8 µM; note: nearly all actives have a fitted effect of over 40% in size
Summary of the method: as §5

[11] = qHTS RealTime-Glo MT Cell Viability Assay in HEK293 cells - 0 hour (AID 1224880); details: RealTime-Glo luminescence; series mostly up to 76.8 µM
Summary of the method: as §4

[12] = A CellTox Green Cytotoxicity Assay to monitor cytotoxicity in HEK293 cells - 32 hour (AID 1224881); details: CellTox Green fluorescence; series mostly up to 35.3 µM; note: nearly all actives have a fitted effect of over 40% in size
Summary of the method: as §2

[13] = A CellTox Green Cytotoxicity Assay to monitor cytotoxicity in HepG2 cells - 0 hour (AID 1224882); details: CellTox Green fluorescence; series mostly up to 76.8 µM; note: nearly all actives have a fitted effect of over 35% in size
Summary of the method: as §5

[14] = A CellTox Green Cytotoxicity Assay to monitor cytotoxicity in HepG2 cells - 32 hour (AID 1224883); details: CellTox Green fluorescence; series mostly up to 76.8 µM; note: nearly all actives have a fitted effect of over 50% in size
Summary of the method: as §5

[15] = A CellTox Green Cytotoxicity Assay to monitor cytotoxicity in HEK293 cells - 8 hour (AID 1224884); details: CellTox Green fluorescence; series mostly up to 76.8 µM; note: nearly all actives have a fitted effect of over 35% in size
Summary of the method: as §2

[16] = qHTS RealTime-Glo MT Cell Viability Assay in HepG2 cells - 16 hour (AID 1224885); details: RealTime-Glo luminescence; series mostly up to 76.8 µM; note: nearly all actives have a fitted effect of over 50% in size
Summary of the method: as §6

[17] = qHTS RealTime-Glo MT Cell Viability Assay in HEK293 cells - 24 hour (AID 1224886); details: RealTime-Glo luminescence; series mostly up to 76.8 µM; note: nearly all actives have a fitted effect of over 50% in size; note: potency is the fitted concentration of half-maximal effect
Summary of the method: as §3

[18] = A CellTox Green Cytotoxicity Assay to monitor cytotoxicity in HEK293 cells - 16 hour (AID 1224888); details: CellTox Green fluorescence; series mostly up to 76.8 µM; note: nearly all actives have a fitted effect of over 35% in size
Summary of the method: as §2

[19] = qHTS RealTime-Glo MT Cell Viability Assay in HepG2 cells - 0 hour (AID 1224889); details: RealTime-Glo luminescence; series mostly up to 76.8 µM; note: nearly all actives have a fitted effect of over 50% in size
Summary of the method: as §6

[20] = qHTS RealTime-Glo MT Cell Viability Assay in HEK293 cells - 8 hour (AID 1224887); details: RealTime-Glo luminescence; series mostly up to 76.8 µM; note: nearly all actives have a fitted effect of over 50% in size; note: potency is the fitted concentration of half-maximal effect
Summary of the method: as §4
% is set by controls: 0 for no effect and ±100 for the full control effect.

NS(=O)(=O)c1cc(C(=O)NN2C[C@H]3[C@H]4CCC(C4)[C@H]3C2)ccc1Cl
inactive: Potency [1] | Potency [2] | Potency [3] | Potency [4] | max response [5] -21.1% | Potency [6] | Potency [7] | Potency [8] | Potency [9] | Potency [10] | Potency [11] | Potency [12] | Potency [13] | Potency [14] | Potency [15] | Potency [16] | Potency [17] | Potency [18] | Potency [19]

OC1CCCCC1c1ccccc1 (stereo not given)
inactive: Potency [1] | Potency [2] | Potency [3] | Potency [4] | max response [5] 3.62% | Potency [6] | Potency [7] | Potency [8] | Potency [9] | Potency [10] | Potency [11] | Potency [13] | Potency [14] | Potency [15] | Potency [16] | Potency [17] | Potency [20] | Potency [18] | Potency [19]

CN1N=C(C(N)=O)CCC1=O
inactive: Potency [1] | Potency [2] | Potency [3] | Potency [4] | max response [5] 0.803% | Potency [7] | Potency [8] | Potency [9] | Potency [10] | Potency [11] | Potency [12] | Potency [13] | Potency [14] | Potency [15] | Potency [16] | Potency [17] | Potency [20] | Potency [18] | Potency [19]

CN(C)CCCNCCCN(C)C
inactive: Potency [1] | Potency [2] | Potency [3] | Potency [4] | max response [5] 5.75% | Potency [7] | Potency [8] | Potency [9] | Potency [10] | Potency [11] | Potency [12] | Potency [13] | Potency [14] | Potency [15] | Potency [16] | Potency [17] | Potency [20] | Potency [18] | Potency [19]

CCn1ccnc1CC1COc2ccccc2O1 (stereo not given)
inactive: Potency [1] | Potency [2] | Potency [3] | Potency [4] | max response [5] -26.6% | Potency [6] | Potency [7] | Potency [8] | Potency [9] | Potency [10] | Potency [11] | Potency [12] | Potency [14] | Potency [15] | Potency [16] | Potency [17] | Potency [20] | Potency [18] | Potency [19]

COc1ccc(CCN(C)CCCC(C#N)(c2cc(OC)c(OC)c(OC)c2)C(C)C)cc1OC (stereo not given)
active: Potency [3] 10.7 µM | Potency [5] 23.9 µM | Potency [17] 21.3 µM | Potency [20] 21.3 µM
inactive: Potency [1] | Potency [2] | Potency [4] | Potency [6] | Potency [7] | Potency [8] | Potency [9] | Potency [11] | Potency [12] | Potency [13] | Potency [14] | Potency [15] | Potency [16] | Potency [18] | Potency [19]

CCc1ccc(O)c(OC)c1
inactive: Potency [1] | Potency [2] | Potency [3] | Potency [4] | max response [5] 4.24% | Potency [6] | Potency [7] | Potency [8] | Potency [9] | Potency [10] | Potency [11] | Potency [12] | Potency [14] | Potency [15] | Potency [16] | Potency [17] | Potency [20] | Potency [19]

CC[N+](C)(C)c1cccc(O)c1
inactive: Potency [1] | Potency [2] | Potency [3] | Potency [4] | max response [5] -7.12% | Potency [7] | Potency [8] | Potency [9] | Potency [10] | Potency [11] | Potency [12] | Potency [13] | Potency [14] | Potency [15] | Potency [16] | Potency [17] | Potency [20] | Potency [18] | Potency [19]

Cc1ccc(C#N)cc1
inactive: Potency [1] | Potency [2] | Potency [3] | Potency [4] | max response [5] 6.96% | Potency [6] | Potency [7] | Potency [8] | Potency [9] | Potency [10] | Potency [11] | Potency [12] | Potency [14] | Potency [15] | Potency [16] | Potency [17] | Potency [18] | Potency [19]

O=C1CCCCCCCCCCCN1
inactive: Potency [1] | Potency [2] | Potency [3] | Potency [4] | max response [5] 0.14% and 1.61% | Potency [7] | Potency [8] | Potency [9] | Potency [10] | Potency [11] | Potency [12] | Potency [13] | Potency [14] | Potency [15] | Potency [16] | Potency [17] | Potency [20] | Potency [18] | Potency [19]

NC(=O)c1cn(Cc2c(F)cccc2F)nn1
inactive: Potency [1] | Potency [2] | Potency [3] | Potency [4] | max response [5] 4.6% | Potency [6] | Potency [7] | Potency [8] | Potency [9] | Potency [10] | Potency [11] | Potency [12] | Potency [14] | Potency [15] | Potency [16] | Potency [17] | Potency [18] | Potency [19]

NC(=O)c1ccc([N+](=O)[O-])cc1
inactive: Potency [1] | Potency [2] | Potency [3] | Potency [4] | max response [5] 2.32% | Potency [7] | Potency [8] | Potency [9] | Potency [10] | Potency [11] | Potency [12] | Potency [13] | Potency [14] | Potency [15] | Potency [16] | Potency [17] | Potency [20] | Potency [18] | Potency [19]

O=C(CCCN1CCC(O)(c2cccc(C(F)(F)F)c2)CC1)c1ccc(F)cc1
inactive: Potency [1] | Potency [2] | Potency [4] | Potency [6] | Potency [7] | Potency [8] | Potency [11] | Potency [12] | Potency [13] | Potency [15] | Potency [16] | Potency [18] | Potency [19]
active: Potency [3] 19 µM | Potency [5] 21.3 µM | Potency [17] 16.9 µM | Potency [20] 15.1 µM

COc1ccc2c(c1)CCCC2=O
inactive: Potency [1] | Potency [2] | Potency [3] | Potency [4] | max response [5] 0.353% | Potency [7] | Potency [8] | Potency [9] | Potency [10] | Potency [11] | Potency [12] | Potency [13] | Potency [14] | Potency [15] | Potency [16] | Potency [17] | Potency [20] | Potency [18] | Potency [19]

O=C(O)CCCl
inactive: Potency [1] | Potency [2] | Potency [3] | Potency [4] | max response [5] 13% | Potency [7] | Potency [8] | Potency [9] | Potency [10] | Potency [11] | Potency [12] | Potency [13] | Potency [14] | Potency [15] | Potency [16] | Potency [17] | Potency [20] | Potency [18] | Potency [19]

CCC(C)C1CCCCC1=O (stereo not given)
inactive: Potency [1] | Potency [2] | Potency [3] | Potency [4] | max response [5] 7.3% | Potency [6] | Potency [7] | Potency [8] | Potency [9] | Potency [10] | Potency [11] | Potency [12] | Potency [14] | Potency [15] | Potency [16] | Potency [17] | Potency [19]

O=C1CCCN1C1CCCCC1
inactive: Potency [1] | Potency [2] | Potency [3] | Potency [4] | max response [5] 6.98% | Potency [6] | Potency [7] | Potency [8] | Potency [9] | Potency [10] | Potency [11] | Potency [12] | Potency [14] | Potency [15] | Potency [16] | Potency [17] | Potency [20] | Potency [19]

From PubChem BioAssay (Tox21)
